Source: ChEMBL document CHEMBL3988442, “University of Dundee, Small-Polar-MMV Screening Library” (2021)

Assays:
[1] = molecular target: T1, Aspartate--tRNA(Asp/Asn) ligase (Mycobacterium tuberculosis (strain ATCC 25618 / H37Rv)) (UniProt P9WFW3); experiment: Assay for Asp RNA synthetase-1 from Mycobacterium tuberculosis; format: functional; design: scale not given: direction of the effect not stated beside the values; conditions: 30 µM; further: in the data most compounds retested in dose-response had high values
T1 sequence (whole entry): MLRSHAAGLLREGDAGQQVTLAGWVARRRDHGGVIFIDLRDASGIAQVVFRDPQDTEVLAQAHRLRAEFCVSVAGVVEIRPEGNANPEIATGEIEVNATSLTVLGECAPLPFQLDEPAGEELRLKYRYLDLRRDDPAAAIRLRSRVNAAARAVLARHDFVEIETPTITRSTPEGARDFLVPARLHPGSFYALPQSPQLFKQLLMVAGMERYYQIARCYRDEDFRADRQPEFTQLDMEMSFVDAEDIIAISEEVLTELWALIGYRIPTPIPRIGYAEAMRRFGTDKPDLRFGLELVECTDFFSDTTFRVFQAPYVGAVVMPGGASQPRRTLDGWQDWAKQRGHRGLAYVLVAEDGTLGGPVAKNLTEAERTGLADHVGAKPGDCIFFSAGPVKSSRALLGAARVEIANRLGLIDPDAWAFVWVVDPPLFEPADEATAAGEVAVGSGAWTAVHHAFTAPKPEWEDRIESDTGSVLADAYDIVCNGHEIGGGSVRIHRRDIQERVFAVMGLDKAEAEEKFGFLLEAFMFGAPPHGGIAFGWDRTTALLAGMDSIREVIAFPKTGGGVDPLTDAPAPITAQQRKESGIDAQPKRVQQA

[2] = molecular target: Shiga toxin 2 (Escherichia coli O157:H7) (UniProt P09385+P09386); experiment: E. coli 0.157:H7 Shiga Toxin SOP - stx2 screening assay; format: functional; design: scale not given: direction of the effect not stated beside the values; conditions: 30 µM

Row | Structure (SMILES) | Percent Effect [1] [%] | Percent Effect [2] [%]
1 | Cc1cccc(CCC(=O)N2CCCC(c3cc(C(N)=O)[nH]n3)C2)c1 (configuration not stated) | -0.161 | -10.2
2 | CCc1nnc2n1CCN(Cc1ccc3c(c1)OCCO3)C2 | 4.98 | 15.5
3 | CSCc1cccc(C(=O)N2CCN(CC(C)O)CC2)c1 (configuration not stated) | -0.819 | 7.3
4 | Cc1cn2c(n1)CCC(NC(=O)CCC(F)(F)F)C2 (configuration not stated) | -0.225 | 5.05
5 | Cc1nc(CN2CCCC(N(C)Cc3cscn3)C2)no1 (configuration not stated) | 4.73 | -14.1
6 | CS(=O)(=O)N1CC[C@]2(C[C@@H](OCC3CCC3)CO2)C1 | -2.3 | 6.17
7 | CNc1ccc(CC2CCCN(C(=O)c3cncnc3C)C2)nn1 (configuration not stated) | 0.485 | 29.8
8 | CC(C)c1cc(NC(=O)CN2CCNC(=O)C2)on1 | 2.59 | -3.5
9 | O=C(CCc1ccccc1)N1CCn2cc(CN3CCCC3)nc2C1 | 0.131 | -15.9
10 | Cc1nc(-c2ccccc2)n(CC(=O)NCC(C)C)n1 | -3.61 | 22
11 | O=C(Cc1cn2ccsc2n1)N1CCCC(n2cncn2)C1 (configuration not stated) | -0.0111 | -30
12 | COc1ccc(F)cc1CN1CCCC(c2cc(C(N)=O)[nH]n2)C1 (configuration not stated) | -5.13 | 1.05
13 | Cc1ccc(S(=O)(=O)Nc2ccc(-n3cccc3C(=O)O)c(C)c2)s1 | 4.34 | 18.8
14 | Cc1nc(CCNC(=O)C2CC(=O)N(C(C)(C)C)C2)sc1C (configuration not stated) | 1.05 | -3.12
15 | CCCn1[nH]cc/c1=N\C(=O)CN1CCc2c(nc(C(C)C)n2C)C1 | 1.84 | 1.47
16 | COc1ccccc1CCN(C)C(=O)NC(C)c1nncn1C (configuration not stated) | -4.13 | 1.17
17 | Cc1cnn(C2CCCN(C(=O)c3cccc(Cn4ccnc4)c3)C2)c1 (configuration not stated) | 0.538 | -30.9
18 | CC(C)N(C)Cc1cn2c(n1)CN(C(=O)Cc1ccsc1)CC2 | 2.92 | -5.19
19 | CCc1nc(CN2CCCN(C(=O)C(C)n3cncn3)CC2)cs1 (configuration not stated) | -3.06 | 9.04
20 | CCn1ccnc1CN1C[C@@H](CN2CCCC2)[C@@H](CO)C1 | -3.33 | 6.48
21 | CC(C)c1ncc2c(n1)CN(Cc1cccc(C#N)c1)CC2 | 0.9 | -1.08
22 | Cc1cc(C)cc(OCC(=O)NC2CCN(S(C)(=O)=O)CC2)c1 | 0.903 | -16.4
23 | O=C(Cn1cc(-c2ccccc2)ncc1=O)Nc1ccncc1 | 1.91 | -0.041
24 | CN(CCc1ccccn1)S(=O)(=O)N1CCCC1c1ccco1 (configuration not stated) | 2.3 | 32.1
25 | CC1CN(C)c2ccccc2CN1C(=O)c1ccncc1 (configuration not stated) | 6.3 | -12.6
26 | CCCNC(=O)CNc1cc(C(=O)N2CCSCC2)ccc1C | -2.64 | -9.17

Row | Structure (SMILES) | Percent Effect [1] [%] | Percent Effect [2] [%]
27 | Cc1ccc(N(C)C2CCN(C(=O)CCc3ccco3)CC2)nn1 | 2.42 | -5.22
28 | Cn1ncc2c1NC(=O)CC2c1ccc(Cl)cc1Cl (configuration not stated) | 5.72 | -26.2
29 | Cn1ccc(C(=O)NC2CCC23CCN(C(=O)N2CCCC2)CC3)c1 (configuration not stated) | -3.32 | -4.99
30 | COc1cccc(N2CCN(C(=O)[C@H](O)C3CCCCC3)CC2=O)c1 | -3.25 | -7.11
31 | COC(=O)c1cc(OCC2CCC2)cc(C(=O)N[C@H]2CC[C@H](O)CC2)c1 | 9.23 | -30.2
32 | CCN1C(=O)CCCC12CCCN(C(=O)c1conc1C)C2 (configuration not stated) | -4.46 | 1.9
33 | COCC(NC(=O)c1ccc[nH]1)c1cccc(C(F)(F)F)c1 (configuration not stated) | -2.7 | -17.9
34 | O=C([C@@H]1C[C@@H]2CCN(CCc3ccccc3)C[C@H]2O1)N1CCCC1 | -0.868 | -14.6
35 | CCc1cc(O)nc(C2CCCN2C(=O)c2cccnc2)n1 (configuration not stated) | 2.54 | 2.33
36 | Cc1cccc2c1cnn2CCC(=O)NCC(=O)N(C)C | -1.19 | -22.2
37 | Cc1ccc(C(=O)N2CCCC3(CCCC(=O)N3C)C2)cc1F (configuration not stated) | 3.71 | -5.85
38 | CCCn1c(C)cc(C(=O)CN2C(=O)c3ccccc3CS2(=O)=O)c1C | 0.257 | -23.8
39 | COc1cccc(-c2nccnc2C2CCN(C(C)=O)CC2)c1 | -3.41 | 16.4
40 | O=C(COc1ccc2c(c1)CCC2)NS(=O)(=O)c1cncc(Br)c1 | 4.7 | 4.36
41 | CCCNC(=O)CN1CCN(Cc2csc(C(C)(C)C)n2)CC1 | -3.03 | 11.1
42 | CN(C)CCOCC1CN(C(=O)[C@H]2CCCO2)Cc2ccnn2C1 (some centres not stated) | 0.379 | -15.2
43 | COCC(=O)N(C)Cc1ccc(Cl)c(Cl)c1 | -3.56 | 2.03
44 | CC(O)CN1CCC(CNCc2ccccc2OC(F)(F)F)CC1 (configuration not stated) | -1.43 | 5.19
45 | CCc1nccn1C1CCCN(C(=O)c2ccc3[nH]cnc3c2)C1 (configuration not stated) | 0.869 | 11.5
46 | CC(C)n1[nH]c(=O)c2c1NC(=O)CC2c1ccc2ncccc2c1 (configuration not stated) | -3.5 | -15.3
47 | CC(C)c1ncc(CN2CCCC(CO)C2)cn1 (configuration not stated) | 0.491 | 5.71
48 | CC(C)c1nccn1-c1cccc(C2CCCN2S(=O)(=O)N(C)C)n1 (configuration not stated) | 8.78 | 0.999
49 | CC(C)N1CCC(Cc2cncc(-c3ccccc3C(=O)O)n2)CC1 | 1.34 | 6.75
50 | O=C(NCc1ccccn1)[C@@H]1COC[C@H]2CN(C3CCOCC3)C[C@H]21 | 7.53 | -6.42
51 | CC(C)(C)c1ccn(C2(C(=O)O)CCN(c3nccc(N)n3)CC2)n1 | 3.12 | -19.9
52 | Cc1ccc(-c2cn[nH]c2C2CCCN(c3nccc(N)n3)C2)cc1 (configuration not stated) | 2.79 | -37.9

Row | Structure (SMILES) | Percent Effect [1] [%] | Percent Effect [2] [%]
53 | Clc1cc(CN2CCCC2Cn2cncn2)c2ncccc2c1 (configuration not stated) | -0.0583 | 6.1
54 | c1csc(-c2nc(CNC3CCc4ncnn4C3)cs2)c1 (configuration not stated) | -3.43 | -12.9
55 | Cc1nn(C)c(C)c1C1CCCN1CC(=O)Nc1ccncc1 (configuration not stated) | 1.52 | 11.1
56 | Cc1cc(CN(C)C(=O)c2ccc(F)cc2Br)no1 | 0.189 | -57
57 | CN(C)C[C@H]1OC[C@@H]2CCN(S(=O)(=O)c3ccccc3)C[C@@H]21 | 4.96 | -1.44
58 | Cc1ccoc1C(=O)NC1CCN(Cc2csc3c(F)cccc23)CC1 | -0.83 | -64.2
59 | Cc1ccc(NC2CCN(C(=O)c3ccsc3)CC2)nn1 | -2.79 | -2.79
60 | CC1CCN(CCCNS(=O)(=O)c2cccc(F)c2)CC1 | 11.5 | -61.6
61 | CNC(=O)c1cccc(C2CNCCN2C)c1 (configuration not stated) | -2.1 | -13.8
62 | Cc1cc(C2CCCN2CC(=O)N(CCC#N)c2ccccc2F)on1 (configuration not stated) | 3.09 | 0.491
63 | Cn1cc(CN2C[C@@H]3COC[C@@H](C(=O)N4CCCCO4)[C@@H]3C2)cn1 | -1.16 | -15.2
64 | Cc1ccc(Cc2cnc(NC(=O)C3CNC(=O)N3)s2)cc1F (configuration not stated) | -6.24 | -17.9
65 | Cc1nn(C)c(Cl)c1C1CCCN1C(=O)c1nccnc1N (configuration not stated) | -0.929 | 22.4
66 | CC(C)Nc1nc2c(cc1C(=O)N(C)C)CCNCC2 | 3.61 | -0.0143
67 | CC(C(=O)N1CCCN(Cc2ccc(C#N)cc2)CC1)n1ccnc1 (configuration not stated) | -0.834 | 29.9
68 | O=C1NCCN1C1CCN(Cc2nc(-c3ccoc3)no2)CC1 | -7.34 | -21.2
69 | Cc1nc(C)n(C2CCCN(C(=O)c3ccc(N(C)C)nn3)C2)n1 (configuration not stated) | 0.605 | 11.2
70 | O=C(NCc1cccnc1)C1=NOC2(CCN(S(=O)(=O)C3CC3)C2)C1 (configuration not stated) | -3.41 | -21.8
71 | CC(C)OCCCNC(=O)CS(=O)(=O)Cc1ccc(Cl)c(Cl)c1 | 5.22 | 30.4
72 | CCCn1nc2c(cc1=O)CN(CCS(C)(=O)=O)CC2 | 5.96 | 0.931
73 | Cc1ccoc1C(=O)N1CC[C@H]2O[C@@H](C)C[C@H]2C1 | -2.48 | -17.1
74 | Cc1ccc(C)c(OC2CCN(C(=O)c3ccc(O)nc3)CC2)c1 | -0.922 | 26.4
75 | CN(Cc1cnn(C)c1)C(=O)NC1CCN(Cc2ccccn2)CC1 | 5.83 | -5.06
76 | CN1CCN(C(=O)c2ccc(=O)n(C)c2)c2ccccc21 | -7.61 | -16.6
77 | CC(C)C(C)NC(=O)Nc1ccccc1CN1CCOCC1 (configuration not stated) | 3.91 | 9.92
78 | O=C(Cn1cnnn1)N1CCCCC1Cn1cccn1 (configuration not stated) | -0.885 | 9.78

Row | Structure (SMILES) | Percent Effect [1] [%] | Percent Effect [2] [%]
79 | O=C(C1CCOCC1)N1CCc2ncnc(-c3ccc(F)cc3)c2CC1 | -1.43 | -14
80 | CN1CCN(c2cc(CNC(=O)c3ccc(=O)n(C)c3)ccn2)CC1 | -4.9 | -0.684
81 | CC(=O)N1CCCN(C(=O)NCc2cc[nH]n2)CC1 | -1.74 | -9.44
82 | Nc1nc(CN2CCOC(Cn3cncn3)C2)nc2ccccc12 (configuration not stated) | -1.84 | 5.62
83 | CCOc1ccc(C(=O)NS(=O)(=O)c2cncc(Br)c2)cc1OC | -5.81 | -12
84 | CSc1ncccc1C(=O)N1C[C@H]2CC[C@@H]1CN(c1cnccn1)C2 | 7.16 | -42.6
85 | Cc1cccc(CN2CCc3nnc(CO)n3CC2)n1 | 0.728 | -10.4
86 | Cc1cnnn1Cc1ncn2c1CN(Cc1cccs1)CCC2 | -1.27 | -3.58
87 | CN1CC(C(=O)NC(C)(C)C)CC1=O (configuration not stated) | 0.616 | -21.3
88 | Cc1cccnc1NC(=O)NC(C)Cn1cccn1 (configuration not stated) | -3.52 | 15.4
89 | N#Cc1ccc(N2CCCN(C(=O)CC3CCCO3)CC2)cc1 (configuration not stated) | 4.84 | 11.8
90 | Cc1c[nH]nc1C1CCN(S(=O)(=O)N(C)C)CC1 | 2.31 | -2.83
91 | Cc1ccccc1CNC(=O)Cc1c(C)nc2cc(=O)[nH]n2c1C | -0.856 | 17.8
92 | N#Cc1ccccc1CN1CCCCC1Cn1cncn1 (configuration not stated) | 0.359 | 25
93 | Cc1ccc(C(=O)N2CCN(Cc3ccsc3)CC2)n1C | 1.28 | 3.04
94 | CN(CC(=O)Nc1ccc(Br)cn1)C(=O)Cc1ccc(O)cc1 | -5.92 | 17.8
95 | O=C(c1cccnc1O)N(Cc1ccsc1)CC1CCCO1 (configuration not stated) | -1.37 | -27.4
96 | CCN(c1ccc(C(=O)N2CCCC2)cc1)S(=O)(=O)CC | 5.6 | -13.5
97 | Cc1cc(CN(C)C2CCCN(Cc3noc(C4CC4)n3)C2)no1 (configuration not stated) | 1.66 | 28
98 | COc1ccc(-c2noc(CN3CCOCC3C)n2)cc1OC (configuration not stated) | 4.1 | 26.5
99 | Cc1cc(C(=O)N2CCC(c3nccn3CCCN(C)C)CC2)no1 | 7.7 | -11.8
100 | Cn1cccc1C(=O)N[C@@H]1CN(CC2CC2)[C@@H]2COC[C@@H]21 | 1.28 | -3.7
101 | COC(=O)c1cccc(NC(=O)CN2CCN(S(C)(=O)=O)CC2)c1 | 1.93 | 10.4
